Screening results: PubChem, National Center for Advancing Translational Sciences (NCATS)
Rows were chosen to be rich in hits. Some 21% of all compounds tested hit in one or more screens of this group.
CHX counter: Cycloheximide Counterscreen for Small Molecule Inhibitors of Shiga Toxin; cell reporter, cycloheximide protein synthesis inhibition counterscreen; AID 2314, 2010; max response, %; 12% of 300,000 active; in the data active = max response mostly above about 13%, no sharp cut-off; inactive = mostly below about 14%; also: read at 38.3 µM for the half of the compounds with a filed dose; 0% is about no effect
Pf growth 96h: Primary qHTS for delayed death inhibitors of the malarial parasite plastid, 96 hour incubation; P. falciparum luciferase reporter growth, 96 h; Potency, µM (titrated, usually from 28.7 µM), for inactives: at the highest dose activity change, negative = inhibition, hits mostly inhibitors; 6.9% of 320,000 active; also: potency is read from the fitted curve at half-maximal effect; % is scaled to controls: 0 for no effect and ±100 for the full control effect
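Luminescence readout: decreased luciferase signal marks inhibited growth of reporter-expressing P. falciparum in infected red cells (2% hematocrit, 0.05% parasitemia final), exposed to compound two generations (96 h, 37 C, 5% CO2).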
Shiga inhibitor: A qHTS for Small Molecule Inhibitors of Shiga Toxin; Vero cells, Shiga toxin protein synthesis inhibition reporter; inhibition, % at 38.7 µM; 9.2% of 290,000 active; AID 2315, 2010; in the data active = inhibition mostly above about 28%, no sharp cut-off; inactive = mostly below about 43%; also: 0% is about no effect
NS1 function inh: qHTS Assay for Inhibitors of Influenza NS1 Protein Function; Potency, µM (highest dose often 46.1 µM), inactives show top-dose activity, positive = more growth; 0.4% of 270,000 active; calls by dose curve; also: potency is read from the fitted curve at half-maximal effect; actives are rising curves; nearly all actives have a fitted effect of over 50% in size
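In this qHTS, NS1 from influenza A is expressed in budding yeast, where it slows growth. Cells are switched from glucose to 2% galactose medium (pH 6.0, -URA), treated with compound, and growth recovery is read at OD600.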
Pf growth 48h: Primary qHTS for delayed death inhibitors of the malarial parasite plastid, 48 hour incubation; P. falciparum luciferase growth in erythrocytes, 48 h; Potency, µM (titrated, usually from 28.7 µM), for the others: at the top dose activity change, negative = inhibition, actives largely listed as inhibitors; 5.9% of 310,000 active; AID 504832, 2011; also: potency is read from the fitted curve at half-maximal effect; % is scaled to controls: 0 for no effect and ±100 for the full control effect
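Cell-based growth assay: transgenic P. falciparum expressing firefly luciferase, cultured in red cells within RPMI 1640 containing 0.5% w/v Albumax, 24 mM bicarbonate and gentamycin. A drop in luciferase activity indicates inhibition.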
SARS PLpro yeast: qHTS of Yeast-based Assay for SARS-CoV PLP. AID 485353, 2010. Potency, µM (titrated, usually from 32.9 µM), inactives show top-dose activity, positive = growth rescue, usual class: activators. 0.19% of 330,000 active. S. cerevisiae expressing SARS-CoV PLpro, growth rescue; calls by dose curve; also: potency is read from the fitted curve at half-maximal effect; 0% is about no effect; nearly all actives have a fitted effect of over 55% in size
Active calls of the source: *; ? = inconclusive; . = not tested or not shown; [ ] = dose if it differs, or a comment. Unless noted, calls follow the shape of the dose curve; as a rule, active = well fitted inhibition curve with a large enough effect; inconclusive = small, poorly fitted or top-dose-only effect, or another doubt; inactive = no such curve, though single readings can be large or run the other way.

SMILES | CHX counter | Pf growth 96h | Shiga inhibitor | NS1 function inh | Pf growth 48h | SARS PLpro yeast
COC(=O)C1=CN(C2CC2)C=C(C(=O)OC)C1c1ccc(C(=O)OC)cc1 | -3 | 225% | 42 | 1% | ? | -15%
O=C(Nc1cccc2cccnc12)C(Cl)(Cl)Cl | 10 | . | 29 | . | . | .
Cc1ccc(C)c(S(=O)(=O)Nc2ccc(C(=O)N3CCCCC3)cc2)c1 | -2 | 11% | -24 | -1% | 12% | -3%
NC(=O)CSc1nc2cc3c(cc2c(=O)n1CCCC(=O)NCc1ccc2c(c1)OCO2)OCO3 | -1 | ? | -15 | 9% | 4% | -2%
CCOc1ccc(CN(C)CC(=O)Nc2ccccc2C(=O)NC2CC2)cc1 | . | -1% | . | . | ? | -5%
COC(=O)[C@]1(CC(C)C)N[C@H](c2ccc(-c3ccc(F)cc3)c(OC)c2)[C@@H]2C(=O)N(C)C(=O)[C@@H]21 | . | 1.9µM* | . | . | 7.4µM* | -16%
Cc1n[nH]c(=S)n(/N=C/c2cccs2)c1=O | 1 | ? | -15 | 6% | 0.93µM* | 1%
O=C(/C=C/c1ccccc1)N1CCC(Cc2ccccc2)CC1 | 30 | 8.3µM* | 41 | -75% | ? | -6%
O=C(Cn1cnc2c(NCc3ccccc3)ncnc21)NCCCN1CCCC1=O | . | . | . | . | . | 8%
CC1(CCc2ccccc2)NC(=O)N(CC(=O)N2CC(=O)Nc3ccccc32)C1=O (stereo not drawn) | 7 | -16% | 14 | -2% | ? | 0%
Cc1ccc(/C=N/NC(=O)Cc2cccs2)o1 | 8 | 4% | 23 | 8% | 36% | -1%
Cc1cccc(C(=O)N[C@H](C(=O)Nc2ccc(C)c(S(=O)(=O)N3CCOCC3)c2)C(C)C)c1 | . | . | . | . | . | 12%
Clc1ccc(-c2cnc3n2CCC3)cc1 | 17 | -32% | 37 | -4% | ? | -5%
CC(=O)/C=C(\C)Nc1ccccc1O | 6 | ? | 22 | -70% | ? | -6%
COc1cccc(CN2CCN(Cc3ccc(C)o3)CC2CCO)c1 (stereo not drawn) | 2 | 13µM* | -10 | 1% | 0% | 1%
CSc1nc2ccc(NC(=O)c3nn(C(C)C)c(=O)c4ccccc34)cc2s1 | 53* | -25% | 102* | ? | 17% | 16%
COc1ccc2nc(SCC(=O)Nc3nccs3)[nH]c2c1 | 20* | 173% | 43* | -2% | 14% | -1%
O=Cc1ccc(OCc2ccccn2)cc1 | 21* | -13% | 40* | -26% | 16% | -12%
S=C(NC1CCCCC1)N1CCOCCOCCN(C(=S)NC2CCCCC2)CCOCC1 | -1 | 4.7µM* | -2 | 5% | 12µM* | 11%
Cc1ccc(COc2ccc(/C=N/NC(=O)c3ccc(CN4CCOCC4)cc3)cc2)cc1 | 10 | ? | 1 | -12% | 1% | -10%
CC(C)c1ccc(N(CC(=O)NCc2ccco2)C(=O)CCC(=O)Nc2ccccn2)cc1 | 11* | 0.74µM* | 51* | 14% | -3% | -1%
Cc1ccccc1C(=O)NNC(=O)CSc1nnc(C)n1-c1ccccc1 | 1 | ? | -16 | 22% | -12% | ?
Cc1ccc(C)c(NC(=O)c2ccc(OCc3c(C)noc3C)cc2)c1 | . | ? | . | . | ? | -3%
C=CCN1C(=O)C(CC(=O)Nc2ccccc2)N(Cc2ccccn2)C1=S (stereo not drawn) | -7 | 17% | -6 | . | ? | -3%
Cc1cc(N2CCCCC2)n2ncc(-c3ccc(Cl)cc3)c2n1 | 29* | 140% | 39 | -90% | . | 11%
SMILES | CHX counter | Pf growth 96h | Shiga inhibitor | NS1 function inh | Pf growth 48h | SARS PLpro yeast
COc1ccc(NC(=O)N2CCc3ccccc3C2)c(OC)c1 | 16* | 38% | 36* | 1% | 3% | -8%
O=C(c1cc(-c2ccc(Cl)c(Cl)c2)on1)N1CCCCCC1 | 20* | 266% | 36* | 9% | 245% | 2%
CCOC(=O)N1CCN(C(=O)c2ccc3c(c2)N(Cc2cccc(Cl)c2)C(=O)c2ccccc2S3=O)CC1 (stereo not drawn) | 2 | 19% | -2 | 20% | 7.4µM* | -4%
FC(F)(F)c1cccc(NC(=S)NC(c2ccccc2)c2ccccc2)c1 | -4 | 2.6µM* | -10 | 6% | 3.7µM* | 19%
CC1CN(c2cc(=O)n(-c3ccccc3)c(=O)[nH]2)CC(C)O1 (stereo not drawn) | -1 | 3% | 13 | 5% | 17% | 15%
CCC(C)[C@H](NC(=O)NCc1ccco1)C(=O)OC (stereo partly drawn) | 10 | ? | 6 | -1% | 2% | 1%
CCCOc1ccc(N2C(=O)CC(NCc3cccs3)C2=O)cc1 (stereo not drawn) | -3 | 5.2µM* | 11 | -6% | -1% | -21%
COc1ccc(S(=O)(=O)N2CCC(C(=O)N(CC(C)C)C3CCS(=O)(=O)C3)CC2)cc1OC (stereo not drawn) | . | -20% | . | . | -14% | -4%
O=C1NC2(CCCCCC2)C(=O)N1Cc1ccc([N+](=O)[O-])cc1 | -6 | ? | -8 | -1% | 5% | 20%
CC(C)CC(=O)c1c[nH]c(C(=O)NCc2cccs2)c1 | 12 | . | -4 | -8% | 6% | 2%
CSc1nnc(-c2ccccc2Cl)o1 | 29* | -13% | 88* | -8% | . | -2%
C=C1CC2C3CC[C@@]4(OCOC45COCO5)[C@@]3(C)C(O)CC2[C@@]2(C)CCC(=O)C=C12 (stereo partly drawn) | -4 | 13µM* | -4 | 7% | 10µM* | -8%
O=C(O)c1ccccc1-c1ccc(/C=C2\SC(=O)N(c3ccccc3)C2=O)o1 | 15* | ? | . | 12% | 98% | -6%
COc1cccc2c1O/C(=N\O)C(C(=O)Nc1cccc(Br)c1)C2 (stereo not drawn) | 33* | 18% | 80* | 2% | -21%[0.00184 µM] | 0%
Cc1ccc(C(C)C)c(OCC(=O)NN=C2CCCC(=O)C2)c1 | . | . | . | . | . | -6%
Clc1cccc(Cl)c1CSc1nnc(-c2ccncc2)s1 | -2 | 2.1µM* | 15 | -1% | 2.6µM* | 0%
C=CCn1c(-c2cccs2)nc2ccccc21 | 16* | 4% | 23* | -32% | 9% | -9%
CCN(CC)c1ccc(/C=C/c2ccc3ccc(OC)cc3[n+]2CC)cc1 | 6 | -4% | -5 | -68% | 1.9µM* | -12%
NNC(=O)CSc1c(-c2ccccc2)c2cc(Cl)ccc2[nH]c1=O | 2 | 13µM* | 5 | 17% | ? | 0%
Cc1ccc(C(=O)NCCNC(=O)Cc2ccccc2)cn1 | -2 | 1% | -8 | 8% | 16% | 1%
Cc1cc(C)c(C#N)c(SCC(=O)Nc2cc(C)on2)n1 | . | . | . | . | . | -7%
C=C(C)CSc1nc2sc3c(c2c(=O)n1C1CCCCC1)CCN(C)C3 | -2 | 1µM* | -13 | 3% | 1.5µM* | 0%
COCCNC(=O)c1cccc(Nc2nc(-c3ccccc3)c3cc(Cl)ccc3n2)c1 | -2 | ? | -15 | 15% | ? | -4%
CCOc1ccc(S(=O)(=O)N2CCCC(C(=O)N3CCN(CC)CC3)C2)cc1Cl (stereo not drawn) | -6 | 17% | -9 | -4% | 5% | 0%
